Bioassay records (PubChem BioAssay)
PrPC surface inh: reduces human prion protein on the cell surface | P04156 | cell surface PrPC, TR-FRET read-out | inhibition, % at 13.8 µM | 370,000 tested, 0.43% active; in the data active = inhibition above about 24%; note: 0% = median of the test wells and 100% = reference compound wells
SSB-PriA inh: blocks PriA binding to SSB C-terminal tail; 430,000 tested, 0.6% active; AID 1272365; inhibition, % at 33 µM; AlphaScreen SSBct-PriA binding, biotinylated peptide; in the data active = inhibition mostly above about 37%, no sharp cut-off; inactive = mostly below about 20%;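 note: plate controls were negative control peptide for no effect and reference peptide for full effect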
PfHsp40 rescue: restores yeast growth despite PfHsp40 toxicity; growth rescue, % at 12.5 µM; S. cerevisiae expressing PfHsp40, growth rescue, ATP luminescence; 340,000 tested, 0.68% active; in the data active = growth rescue above about 28%, passing the limit was not always enough; inconclusive = no clear call, values can overlap the other calls;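 note: yeast W303a lacking pdr1 and pdr3 grown in galactose medium; growth measured after three days at 30 °C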
PrP 5UTR inh: inhibition of PrP 5' UTR reporter expression; inhibition, % (concentration not given with the values); cell-based PrP 5' UTR mRNA reporter, plate reader; 340,000 tested, 0.35% active; in the data active = inhibition above about 52%; note: 0 = median of the neutral control wells
MazF activator: MazEF (E. coli) toxin RNase activation; P0AE70; FAM/BHQ RNA-DNA oligo cleavage fluorescence, 5 h; 350,000 tested, 0.32% active; activation, % at 20 µM; AID 504720; in the data active = activation above about 50%
Target sequence (P0AE70 whole entry, looked up): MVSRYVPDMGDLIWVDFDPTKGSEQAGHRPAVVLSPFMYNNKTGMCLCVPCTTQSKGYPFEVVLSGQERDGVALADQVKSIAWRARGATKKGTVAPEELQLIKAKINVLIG
PrP 5UTR single: prion 5' UTR mRNA inhibition, cherry-pick retest; shares compounds with PrP 5UTR inh; cell-based prion protein 5' UTR reporter, plate reader; inhibition, % at 2.5 µM; 1,100 tested, 48% active; in the data active = inhibition above about 54%; inconclusive = no clear call, values can overlap the other calls
* marks the source's active call; other numbers are inactive results; i = inactive; u = inconclusive; x = not tested or not shown. Shown are actives, neighbours in structure and some others; about 1.8% of the full set was active somewhere.

SMILES	PrPC surface inh	SSB-PriA inh	PfHsp40 rescue	PrP 5UTR inh	MazF activator	PrP 5UTR single
COc1ccc(/C=N/Nc2nnc(C)n2N)cc1OC(C)=O	-3.9	x	-0.7	-16.7	12.7	x
O=C(Cn1cnc2c(-c3ccc(Cl)cc3)csc2c1=O)NC1CCCC1	x	-9.0	x	x	x	x
CC1CCN(C(=O)/C(=C\c2cccs2)NC(=O)c2ccccc2)CC1	-2.5	-13.9	-0.5	59.1*	1.4	-9.6
CO[C@@H](CNC(=O)c1ccc(S(=O)(=O)N(C)C)cc1)c1ccccc1C	x	-8.0	x	x	x	x
Cc1csc(NC(=O)c2cn3ccccc3n2)n1	0.7	-10.7	0.2	75.9*	4.7	u
Cc1c(C(=O)OC2CCCC2)[nH]c2c1C(=O)CC(c1ccco1)C2 (centres undefined)	15.7	-6.6	1.6	60.9*	6.1	73.0*
Cc1ccc(OCCC(=O)OCC(=O)c2c(N)n(CC(C)C)c(=O)n(C)c2=O)cc1	-3.2	-9.1	2.9	89.5*	0.9	1.5
COc1ccc2nc(N=Cc3c(C)[nH]n(-c4ccc(C)cc4)c3=O)sc2c1	x	37.9	x	x	x	x
C[n+]1c(-c2ccccc2)cc2c(=Cc3ccc([N+](=O)[O-])cc3)c3ccccc3n21	-41.4	33.7	1.9	-17.9	14.6	x
CCNC(=S)NNC(=O)c1cc(-c2ccc(OCC)cc2)nc2ccccc12	-1.2	8.4	-0.6	58.4*	-1.2	26.6
CCCCC1S/C(=N/N=C/c2ccco2)NC1=O (centres undefined)	0.3	x	-0.4	3.4	-6.5	x
C/C=C/COC(=O)c1[nH]c2c(c1C)C(=O)CC(c1ccco1)C2 (centres undefined)	7.7	5.2	2.2	62.0*	-19.5	85.2*
CCOc1ccc(C(=O)C(c2ccccc2)N2CCOCC2)cc1 (centres undefined)	1.1	-9.5	-0.5	81.7*	-3.5	-0.9
CC(=NNC(=S)N1CCN(c2ccccn2)CC1)c1ccccn1	-9.9	1.3	-0.1	-15.0	11.2	x
CCN(CC)c1ccc(-c2nn3c(-c4n[nH]c5c4CCC5)nnc3s2)cc1	11.8	-5.5	0.4	74.3*	-8.0	84.2*
CSc1ccc(Cc2nnc(NC(=O)Cc3ccc4c(c3)OCO4)o2)cc1	x	-1.0	x	x	x	x
CCOc1ccc(-c2cnc3ccccc3n2)cc1	-5.5	1.2	-0.3	60.1*	-4.5	u
COc1ccc(-c2sc(Nc3ccccc3)n[n+]2-c2ccc(F)cc2)cc1Br	-4.1	-0.8	0.7	-19.0	1.9	x
O=C(COc1cccc(C(F)(F)F)c1)NNC(=O)c1ccc(=O)[nH]c1	1.7	-3.2	0.1	65.5*	5.0	5.6
COc1ccc(C(=O)CSc2nc(=O)n(Cc3cccnc3)c3c2CCC3)cc1	-6.3	0.4	-0.9	-19.5	2.0	x
COC(=O)[C@]12C[C@H](CC(=O)NCCCCc3ccccc3)C(=O)N(Cc3ccco3)C1=C[C@H](C(C)(C)C)O[C@@H]2C	-0.9	x	x	x	x	x
Cc1ccc(-n2cccn2)c(CN2CCCC(CNC(=O)c3ccc(F)cc3)C2)c1 (centres undefined)	-12.2	-3.1	-1.3	80.0*	11.0	1.2
O=C(Nc1nccs1)c1cc2c(s1)CCCCC2	3.7	-21.0	u	63.7*	2.9	72.1*
CC(Oc1ccc(Cl)cc1Cl)C(=O)Nc1ccc(OCC(=O)O)cc1 (centres undefined)	1.8	-0.4	0.2	-20.4	-1.6	x
O=C1c2cccc3cc([N+](=O)[O-])cc(c23)C(=O)N1CCN1CCCC1	-7.7	3.1	-0.1	90.3*	-30.6	81.7*
SMILES	PrPC surface inh	SSB-PriA inh	PfHsp40 rescue	PrP 5UTR inh	MazF activator	PrP 5UTR single
O=C(COC(=O)c1ccc(Br)o1)NCC(=O)Nc1ccc(F)cc1	2.2	1.4	-0.4	-17.8	-2.7	x
CCSc1nc2cc(S(=O)(=O)N3CCOCC3)ccc2o1	-1.0	-14.3	-0.2	-7.6	-1.5	x
C=CC[n+]1c(-c2ccc(C)cc2)csc1Nc1ccc(NC(C)=O)cc1	16.7	10.6	1.8	71.1*	3.4	59.1*
CCN1C=CC(=C2C(=O)c3ccccc3C2=O)C=C1	-38.3	-12.0	0.1	87.8*	-7.8	90.7*
O=C(COC(=O)c1cc2ccccc2cc1O)NC1CCCCC1	-0.5	-10.7	-1.3	-24.9	-5.5	x
COCCCn1c(=NC(=O)c2ccccc2)c(C#N)cc2c(=O)n3cccc(C)c3nc21	-16.2	-2.6	-1.4	66.3*	10.9	-16.9
CC(=O)Nc1ccc(NC(=S)NC(=O)C2CCCC2)cc1	-5.1	-10.0	10.5	-41.6	5.7	x
COc1ccc(OCc2cc(C(=O)NC3CCOC(C)(C)C3)no2)c2ccccc12 (centres undefined)	-9.2	x	-1.6	-54.1	x	x
COc1ccc(-c2noc(CCCC(=O)O)n2)cc1	-6.0	-13.0	-0.4	56.3*	-3.1	29.1
Cc1ccc(NC(=O)c2ccc(S(=O)(=O)N3CCC(C)CC3)cc2)cc1	4.9	-7.2	-0.3	-14.9	3.7	x
CN(C)S(=O)(=O)c1ccc(C(=O)NCC2CC2(Cl)Cl)cc1 (centres undefined)	3.8	-8.3	-1.1	63.4*	-1.1	17.1
CCOc1ccc(/C=C2\SC(=S)N(CCC(=O)O)C2=O)cc1	0.6	3.2	1.7	68.4*	-4.3	71.2*
CC(C)C[C@H](NC(=O)[C@@H]1CCCN1C(=O)[C@@H](N)Cc1ccc(O)cc1)C(=O)NCC(N)=O	11.6	-9.2	-0.7	84.5*	-2.0	-6.9
CC(=O)c1c(C)[nH]c(C(=O)COC(=O)CCCOc2ccccc2)c1C	-5.6	-13.4	-0.3	58.3*	5.3	u
COC(=O)c1cc(C(=O)N2CCN(c3cccc(Cl)c3)CC2)cc([N+](=O)[O-])c1	-5.1	26.4	3.3	62.3*	0.9	86.7*
Cc1c(C(=O)OCC(C)C)[nH]c2c1C(=O)CC(c1ccco1)C2 (centres undefined)	9.0	-8.7	-0.2	70.4*	8.2	85.5*
O=S(=O)(/N=C(/Nc1ccccc1)c1ccccc1O)c1ccccc1	-4.2	x	-0.4	-21.4	-6.6	x
O=C(c1ccc(F)cc1Cl)N1CCOC[C@@H]1CO	x	-14.0	x	x	x	x
Cc1cc(CN(C)C(=O)c2ccc3nc(Cc4ccccc4F)oc3c2)n[nH]1	-1.7	6.9	-2.0	-8.0	0.9	x
COc1ccc(N2C(=O)CC(N3CCCCC3)C2=O)cc1 (centres undefined)	7.5	7.1	8.5	-3.3	4.7	x
CC(C)(C)NC(=O)CSc1cccc2cccnc12	x	41.3	x	x	x	x
Cc1n[nH]c(C)c1S(=O)(=O)N1CCCC(C(=O)NCc2ccc(F)cc2)C1 (centres undefined)	3.7	-7.5	0.8	83.7*	8.3	3.4
Cc1ccc(NC(=O)Cn2nnc(-c3ccccc3NC(=O)c3cccs3)n2)cc1	2.6	-3.4	0.8	-23.9	-13.0	x
